The campaign covered roughly 5,500 compounds. About 2,000 (36%) were called active. Another 18% or so got no clear call; they are omitted. No stated cut-off is given here; in the data, active means normalized growth mostly below about 0.91 (no sharp cut-off); inconclusive means no clear call, values can overlap the other calls; inactive means mostly above about 0.92. The list shows a part of the results.
Test: chemical genetic growth profiling, strain panel (AID 1159580);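 further: tested at 20 µM; growth read once vehicle control cultures reached saturation at 30 °C; 1 = growth at the plate median or of vehicle wells; lower values mean less growth of the strain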
Settings: growth OD

Measured: normalized growth

C[C@]12CCC3c4ccc(OS(=O)(=O)O)cc4CCC3C1CC[C@H]2O (stereo not given in full)
inactive: S. cerevisiae deletion strains, locus YJR043C, strain POL32, active compounds read low 1 | S. cerevisiae deletion strains, locus YJR066W, strain TOR1, active compounds read low 0.983 | S. cerevisiae deletion strains, locus YKL009W, strain mrt4, active compounds read low 0.99 | S. cerevisiae deletion strains, locus YKL068W, active compounds read low 0.995 | S. cerevisiae deletion strains, locus YKL085W, strain MDH1 (second series), active compounds read low 0.987 | S. cerevisiae deletion strains, locus YKL085W, strain MDH1, active compounds read low 0.987 | S. cerevisiae deletion strains, locus YKL160W, strain elf1, active compounds read low 0.923 | S. cerevisiae deletion strains, locus YKL190W, strain CNB1, active compounds read low 1 | S. cerevisiae deletion strains, locus YKR001C, strain vps1, active compounds read low 0.994 | S. cerevisiae deletion strains, locus YKR026C, strain gcn3, active compounds read low 0.988 | S. cerevisiae deletion strains, locus YKR091W, strain srl3, active compounds read low 0.97 | S. cerevisiae deletion strains, locus YLL001W, strain dnm1, active compounds read low 0.994 | S. cerevisiae deletion strains, locus YLL026W, active compounds read low 0.967 | S. cerevisiae deletion strains, locus YLL041C, strain sdh2, active compounds read low 0.978 | S. cerevisiae deletion strains, locus YLR027C, strain aat2, active compounds read low 0.997 | S. cerevisiae deletion strains, locus YLR039C, strain RIC1, active compounds read low 0.977 | S. cerevisiae deletion strains, locus YLR058C, strain SHM2, active compounds read low 0.99 | S. cerevisiae deletion strains, locus YLR102C, strain apc9, active compounds read low 0.99 | S. cerevisiae deletion strains, locus YLR113W, strain HOG1, active compounds read low 0.963 | S. cerevisiae deletion strains, locus YLR221C, strain rsa3, active compounds read low 1.02 | S. cerevisiae deletion strains, locus YLR258W, strain gsy2, active compounds read low 0.965 | S. cerevisiae deletion strains, locus YLR262C, strain YPT6 (second series), active compounds read low 0.977 | S. cerevisiae deletion strains, locus YLR262C, strain YPT6, active compounds read low 0.945 | S. cerevisiae deletion strains, locus YLR268W, strain sec22, active compounds read low 0.973 | S. cerevisiae deletion strains, locus YLR320W, strain mms22, active compounds read low 1.02 | S. cerevisiae deletion strains, locus YLR330W, strain CHS5, active compounds read low 0.987 | S. cerevisiae deletion strains, locus YLR342W, strain FKS1 (second series), active compounds read low 0.988 | S. cerevisiae deletion strains, locus YLR342W, strain FKS1, active compounds read low 0.987 | S. cerevisiae deletion strains, locus YLR357W, strain rsc2, active compounds read low 0.955 | S. cerevisiae deletion strains, locus YLR370C, strain arc18, active compounds read low 0.976 | S. cerevisiae deletion strains, locus YLR371W, strain rom2, active compounds read low 0.986 | S. cerevisiae deletion strains, locus YLR384C, strain iki3, active compounds read low 0.959 | S. cerevisiae deletion strains, locus YLR418C, strain cdc73, active compounds read low 0.973 | S. cerevisiae deletion strains, locus YML016C, strain PPZ1, active compounds read low 0.993 | S. cerevisiae deletion strains, locus YML032C, strain rad52, active compounds read low 0.989 | S. cerevisiae deletion strains, locus YML120C, strain ndi1, active compounds read low 0.995 | S. cerevisiae deletion strains, locus YML124C, strain tub3, active compounds read low 0.988 | S. cerevisiae deletion strains, locus YMR058W, strain fet3, active compounds read low 0.979 | S. cerevisiae deletion strains, locus YMR078C, strain ctf18, active compounds read low 0.982 | S. cerevisiae deletion strains, locus YMR125W, strain sto1, active compounds read low 0.994 | S. cerevisiae deletion strains, locus YMR129W, active compounds read low 0.961 | S. cerevisiae deletion strains, locus YMR205C, strain PFK2, active compounds read low 1.01 | S. cerevisiae deletion strains, locus YMR223W, strain ubp8, active compounds read low 0.985 | S. cerevisiae deletion strains, locus YMR231W, strain pep5, active compounds read low 0.991 | S. cerevisiae deletion strains, locus YMR263W, strain SAP30, active compounds read low 1 | S. cerevisiae deletion strains, locus YMR307W, strain GAS1, active compounds read low 0.928 | S. cerevisiae deletion strains, locus YNL067W, strain RPL9B, active compounds read low 1.02 | S. cerevisiae deletion strains, locus YNL071W, strain lat1, active compounds read low 0.988 | S. cerevisiae deletion strains, locus YNL128W, strain TEP1, active compounds read low 0.982 | S. cerevisiae deletion strains, locus YNL153C, strain GIM3, active compounds read low 1.03 | S. cerevisiae deletion strains, locus YNL183C, strain NPR1, active compounds read low 0.913 | S. cerevisiae deletion strains, locus YNL209W, strain ssb2, active compounds read low 0.979 | S. cerevisiae deletion strains, locus YNL233W, strain BNI4, active compounds read low 0.998 | S. cerevisiae deletion strains, locus YNL248C, strain rpa49, active compounds read low 0.914 | S. cerevisiae deletion strains, locus YNL250W, strain rad50, active compounds read low 0.995 | S. cerevisiae deletion strains, locus YNL271C, strain bni1, active compounds read low 0.989 | S. cerevisiae deletion strains, locus YNL298W, strain CLA4, active compounds read low 0.984 | S. cerevisiae deletion strains, locus YNL307C, strain MCK1, active compounds read low 0.98 | S. cerevisiae deletion strains, locus YNL322C, strain KRE1 (second series), active compounds read low 0.952 | S. cerevisiae deletion strains, locus YNR049C, strain mso1, active compounds read low 0.953 | S. cerevisiae deletion strains, locus YNR052C, strain pop2, active compounds read low 0.982 | S. cerevisiae deletion strains, locus YOL006C, strain TOP1, active compounds read low 1.05 | S. cerevisiae deletion strains, locus YOL012C, strain htz1 1.45 | S. cerevisiae deletion strains, locus YOL147C, strain pex11, active compounds read low 0.984 | S. cerevisiae deletion strains, locus YOR001W, strain rrp6, active compounds read low 1.01 | S. cerevisiae deletion strains, locus YOR061W, strain CKA2, active compounds read low 0.986 | S. cerevisiae deletion strains, locus YOR069W, strain VPS5, active compounds read low 0.988 | S. cerevisiae deletion strains, locus YOR070C, strain gyp1, active compounds read low 0.991 | S. cerevisiae deletion strains, locus YOR080W, strain dia2, active compounds read low 0.96 | S. cerevisiae deletion strains, locus YOR083W, strain WHI5, active compounds read low 0.901 | S. cerevisiae deletion strains, locus YOR106W, strain vam3, active compounds read low 0.95 | S. cerevisiae deletion strains, locus YOR136W, strain idh2, active compounds read low 0.988 | S. cerevisiae deletion strains, locus YOR144C, strain elg1, active compounds read low 0.987 | S. cerevisiae deletion strains, locus YOR184W, strain ser1, active compounds read low 0.995 | S. cerevisiae deletion strains, locus YOR231W, strain MKK1, active compounds read low 0.965 | S. cerevisiae deletion strains, locus YOR265W, strain rbl2, active compounds read low 0.978 | S. cerevisiae deletion strains, locus YOR270C, strain vph1, active compounds read low 0.97 | S. cerevisiae deletion strains, locus YOR290C, strain snf2, active compounds read low 0.951 | S. cerevisiae deletion strains, locus YOR316C, strain cot1, active compounds read low 0.989 | S. cerevisiae deletion strains, locus YPL051W, strain arl3, active compounds read low 0.973 | S. cerevisiae deletion strains, locus YPL078C, strain atp4, active compounds read low 0.97 | S. cerevisiae deletion strains, locus YPL106C, strain sse1, active compounds read low 0.955 | S. cerevisiae deletion strains, locus YPL240C, strain hsp82, active compounds read low 0.984 | S. cerevisiae deletion strains, locus YPL256C, strain CLN2, active compounds read low 0.981 | S. cerevisiae deletion strains, locus YPR119W, strain clb2, active compounds read low 0.988 | S. cerevisiae deletion strains, locus YPR141C, strain kar3, active compounds read low 0.984 | S. cerevisiae deletion strains, locus YPR163C, strain tif3, active compounds read low 0.984 | S. cerevisiae deletion strains, locus YPR167C, strain met16, active compounds read low 0.988 | S. cerevisiae deletion strains, strain wtn01, active compounds read low 0.975 | S. cerevisiae strains, strain wild type, active compounds read low 0.999

Reference: PubChem BioAssay AID1159580 (chemical genetic matrix, 2015)
